Sampled rows, rich in hits. Any-hit rate of the full collection: about 0.35%.
ERp5 inh – ERp5 (human) disulfide isomerase inhibition | ERp5 insulin aggregation, absorbance 650 nm, 90 min | 350,000 compounds, 0.05% hits | inhibition, % at 9.99 µM;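 active means mean replicate inhibition above about 25%, with every replicate also reaching it, limit read from the data, passing the limit was not always enough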
ERAP1 HTS inh – ERAP1 (human) enzyme inhibition. Q9NZ08. recombinant ERAP1, Leu-AMC fluorescence, 60 min. 340,000 compounds, 0.15% hits. inhibition, % at 10.7 µM. AID 652197;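 active means mean replicate inhibition of at least 30%, or all replicates individually reaching that 30% level; inactive means mean below 30% and not every replicate reaching it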;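 further: 0% = neutral control wells and 100% = L-leucinethiol positive control wells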
PDI turbidity – blocks human protein disulfide isomerase activity | 350,000 compounds, 0.052% hits | inhibition, % at 10 µM | AID 588391 | PDI insulin aggregation turbidity, A650, 90 min;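 active means mean inhibition across replicates of 30% or more, whatever share of single replicates reach that level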
Rtt109 HAT inh – inhibitors of Candida albicans Rtt109/Vps75 histone acetyltransferase | Q5AAJ8 | purified Rtt109/Vps75, ThioGlo CoA-SH fluorescence, 4 h | inhibition, % at 34.9 µM | 330,000 compounds, 0.16% hits | AID 540336;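 active means inhibition of at least 50% in every replicate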
Target sequence (Q5AAJ8 whole entry, looked up): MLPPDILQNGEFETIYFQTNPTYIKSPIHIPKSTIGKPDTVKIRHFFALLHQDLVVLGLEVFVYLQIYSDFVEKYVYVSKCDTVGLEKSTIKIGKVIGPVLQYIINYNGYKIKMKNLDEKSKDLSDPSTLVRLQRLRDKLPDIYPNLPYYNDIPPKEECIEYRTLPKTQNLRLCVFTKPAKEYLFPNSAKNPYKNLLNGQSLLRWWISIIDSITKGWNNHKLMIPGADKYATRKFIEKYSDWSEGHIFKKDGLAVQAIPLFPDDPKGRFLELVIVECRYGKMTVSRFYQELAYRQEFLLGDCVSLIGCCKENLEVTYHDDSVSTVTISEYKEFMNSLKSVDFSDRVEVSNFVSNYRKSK
PvdQ inh – blocks Pseudomonas aeruginosa PvdQ acylase activity; purified PvdQ acylase, fluorescence plate reader; 340,000 compounds, 0.063% hits; inhibition, % at 10 µM; in the data active means inhibition above about 30%, passing the limit was not always enough;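 further: 0% = vehicle neutral wells and 100% = reference inhibitor wells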
Numbers without * were called inactive; i = inactive; . = no result given; ! = not active in a repeat.

SMILES | ERp5 inh | ERAP1 HTS inh | PDI turbidity | Rtt109 HAT inh | PvdQ inh
O=C(O)CC(CCc1ccccc1)OC1OC(CO)C(O)C(O)C1O (centres undefined) | -1 | 32* | . | 3 | -10
CCC(C)NS(=O)(=O)c1ccc(OC)c(Cl)c1Cl (centres undefined) | . | . | 1 | -3 | 35*
CCc1cc(OCCCCNCc2ccccc2)ccc1Cl | . | . | 54* | -1 | -9
Cc1ccc(S(=O)(=O)N[C@@H](CO)C(=O)N[C@@H](Cc2ccc(O)cc2)C(=O)O)cc1 | 5 | -7 | 8 | 0 | -9
CC(C)C[C@@H]1CN=C(N)N1C[C@@H]1CCCN1C[C@@H](C(C)C)N1C[C@@H](Cc2ccccc2)N(CCc2ccc(Cl)c(Cl)c2)C1=N | -2 | 23 | 11 | -6 | 7
O=C(CNC(=O)OCc1ccccc1)Nc1ccc(F)cc1 | -7 | 32* | -55 | -2 | 1
O=C1CC(=O)N(Cc2ccco2)C(=O)N1 | . | . | 11 | -5 | 1
OC(CN1CCOCC1)Cn1c(-c2cccc(Cl)c2)nc2ccccc21 (centres undefined) | . | . | 2 | . | 32*
C[C@H]1CN([C@@H](C)CO)C(=O)c2cccc(NC(=O)c3nc4ccccc4s3)c2O[C@@H]1CN(C)C(=O)Nc1ccc(C(F)(F)F)cc1 | 27* | 1 | . | . | .
CCOC(=O)c1cc2c(s1)-c1c(C)cccc1OC2 | -3 | 5 | . | -44 | 68*
C[C@H](CO)N1C[C@H](C)[C@@H](CN(C)C)Oc2ccc(NS(=O)(=O)c3ccc(Cl)cc3)cc2C1=O | -1 | 1 | . | . | .
CCCc1cn(CC[C@H]2CC[C@@H](NS(=O)(=O)c3ccc(-c4ccccc4)cc3)[C@H](CO)O2)nn1 | -5 | -1 | . | . | .
CCCCCCC[C@H](N)[C@H](O)C(=O)N(C)[C@@H](CCS(C)=O)C(=O)N[C@@H](Cc1ccc(O)cc1)C(=O)N[C@@H](Cc1ccc(O)cc1)C(=O)O (some centres undefined) | 6 | 50* | 2 | 18 | 5
C[C@H]1CN([C@@H](C)CO)C(=O)Cc2cc(NC(=O)Cc3cn(C)c4ccccc34)ccc2O[C@H]1CN(C)C(=O)Nc1ccc(F)cc1 | 4 | -3 | . | . | .
COc1ccc(/C=C/c2ccncc2)cc1OC | . | . | -1 | -5 | -12
Cc1ccc(NC(=O)CN2C(=O)S/C(=C/c3ccc(-c4cc(C(=O)O)ccc4C)o3)C2=O)cc1C | . | . | 6 | -8 | 4
CN1CCCC1CCNc1ccc2c(=O)c3ccccc3oc2c1 (centres undefined) | -4 | 180* | -2 | i | -34
COCC(=O)N1C[C@@H]2[C@H](c3ccccc31)[C@@H](CO)N2Cc1cc(F)ccc1F | 0 | -2 | . | . | .
COC(=O)C1C2CC3c4[nH]c5cc(OC)ccc5c4CCN3CC2CC(OC(=O)CC(C)=O)C1OC (centres undefined) | -1 | -1 | 7 | 10 | -6
CCOCCCn1c(=NC(=O)c2ccco2)c(C(=O)OCC)cc2c(=O)n3cccc(C)c3nc21 | 5 | 60* | 2 | -121 | -14
Cc1ccc(S(=O)(=O)N[C@H]2CC[C@H](CC(=O)NCCc3ccncc3)O[C@H]2CO)cc1 | -8 | 2 | . | . | .
O=C(c1cc([N+](=O)[O-])ccc1N1CCOCC1)N1CCN(c2ccc([N+](=O)[O-])cc2)CC1 | -5 | 12 | 36* | -6 | 20
COc1ccc(-c2cc3nc(CCl)[nH]c(=O)c3s2)cc1 | 0 | 0 | 39* | -3 | -9
Cc1nc2ccc(S(=O)(=O)N3CCCCC3)cc2s1 | 3 | -1 | -6 | -1 | 2
COc1cccc(OCc2cc(/C=N/Nc3ccc(C(=O)O)cc3)ccc2OC)c1 | 1 | -1 | -3 | 50* | 10
SMILES | ERp5 inh | ERAP1 HTS inh | PDI turbidity | Rtt109 HAT inh | PvdQ inh
COC(=O)c1ccc(OC(=O)c2ccco2)cc1 | . | . | 0 | 5 | 81*
Cc1noc(C)c1NC(=O)NC[C@H]1CC[C@H]2[C@H](CN2Cc2cccc(-c3ccccn3)c2)O1 | 1 | 4 | . | . | .
O=C(Nc1ccccc1Cl)c1ccc2ccccc2c1 | -1 | -2 | -3 | 18 | 18
COc1ccc(CNC(=O)C2CCN(C(=O)c3ccc(F)cc3)CC2)cc1OC | -10 | -5 | -6 | -3 | -16
O=C(NCC1CC1)c1cc([N+](=O)[O-])cc([N+](=O)[O-])c1 | 2 | -3 | -2 | . | 68*
COc1ccc(/C=C2\C(=O)NCC(=O)N2C)cc1 | 7 | 86* | 1 | -4 | -16
O=C(CSc1n[nH]c(-c2ccccc2Cl)n1)NC1CCCCC1 | -3 | -3 | -20 | 51* | -1
COc1cccc(S(=O)(=O)N2C[C@@H]3N[C@H](C2)C3c2ccc(/C=C/c3ccccc3)cc2)c1 (some centres undefined) | 1 | 0 | . | . | .
O=C1NN(c2ccccc2)C(=O)C2C1C1C=CC2C12CC2 (centres undefined) | . | . | -8 | -1 | 53*
CCOCC(=O)Nc1nc2ccc(C)cc2s1 | . | . | -2 | -1 | 32*
Cc1ccc(C(=O)Nc2cc([N+](=O)[O-])ccc2C)cc1 | -4 | 9 | 7 | -1 | -5
S=P(N1CC1)(N1CC1)N1CC1 | -8 | 53* | 0 | -10 | 10
CNC[C@@H]1Oc2c(NS(C)(=O)=O)cccc2C(=O)N([C@@H](C)CO)C[C@@H]1C | 1 | 1 | . | . | .
COc1cc(N2C(=O)C=CC2=O)ccc1N1C(=O)C=CC1=O | 2 | 48* | 8 | -2 | -6
COCC(=O)OCC(=O)Nc1cc(C)c(C)cc1[N+](=O)[O-] | 2 | 0 | 7 | 50* | 4
COCC(=O)N(C)C[C@H]1Oc2cc(C#CC(C)(C)O)ccc2S(=O)(=O)N([C@H](C)CO)C[C@H]1C | 73* | 0 | . | . | .
CSc1nnc(-c2ccc([N+](=O)[O-])cc2)o1 | 0 | -2 | 9 | 15 | 58*
C[C@@H]1CN([C@@H](C)CO)C(=O)c2cc(NC(=O)Cn3cnnn3)ccc2O[C@H]1CN(C)C | 4 | 3 | . | . | .
C[C@H]1CCCCO[C@H](CN(C)C(=O)C2CCCCC2)[C@@H](C)CN([C@@H](C)CO)C(=O)c2cc(NC(=O)Nc3cccc4ccccc34)ccc2O1 | 0 | -2 | . | . | .
O=C(NCC1CCCCC1)c1cccc([N+](=O)[O-])c1 | 3 | -3 | 19 | 0 | 0
Cc1cc(=O)oc2c(CN3CCCC3)c(O)c(Cl)cc12 | -1 | 115* | 1 | -12 | -15
CCOc1ccc(CCNC(=O)COC(=O)Cn2cnc3ccccc3c2=O)cc1OCC | 3 | 3 | 3 | -1 | -11
O=[N+]([O-])c1ccc(N2CCCCC2)nc1 | 1 | -1 | -3 | 8 | 39*
COc1ccc(-c2coc3c(C)c4oc(=O)c(CCC(=O)O)c(C)c4cc23)cc1 | . | . | 52* | 1 | -2
C=C1c2cccc(O)c2C(O)=C2C(=O)[C@]3(O)C(O)=C(C(N)=O)C(=O)[C@@H](N(C)C)[C@@H]3[C@@H](O)[C@H]12 | 1 | 35* | . | -9 | -11
Cc1cc(C)n2c(Nc3ccc4c(c3)OCCO4)c(-c3ccccn3)nc2n1 | 0 | 54* | . | . | .
Cn1ccnc1CC(O)(c1ccccc1)c1ccccc1 | 1 | -2 | 1 | 0 | -4

Compound activity deposited in PubChem BioAssay by Broad Institute.
